Screening results as filed in PubChem.
CR mimetic SO = lowers age-related superoxide in aged yeast cells. S. cerevisiae aged cells, superoxide DHE fluorescence; stronger effect = lower value. superoxide response (% of plate mean), % at 10 µM. 330,000 compounds, 0.18% hits;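 active means superoxide response under a set limit, about three screen SD below normal, cut at about 65% in these data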;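 further: yeast aged for seven days with compound at 30 °C before DHE staining; 100% = average MFI of all compound-treated wells on the plate with controls excluded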
NALP1 inh = blocks the NALP1 inflammasome reconstituted in yeast | inhibition, % at 10 µM | AID 2071 | 280,000 compounds, 0.61% hits | S. cerevisiae NALP1/ASC/caspase-1 growth, X-gal OD620, 72 h; in the data active means inhibition mostly above about 24%, no sharp cut-off; inactive means mostly below about 32%
NR3A LBD binder = NR3A (human) ligand-binding domain modulation; NR3A LBD differential scanning fluorimetry, Tm shift; 0% = protein alone, 100% = glycine-bound protein; 340,000 compounds, 2.5% hits; Tm shift relative to glycine control, % at 25 µM;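 active means melting temperature shift of at least 10% of the positive control shift, at one fixed dose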
dFosB act = activators of mouse delta FosB homodimer; P13346; purified delta FosB, TAMRA-CDK5 oligo fluorescence polarization; percent of positive-control signal above neutral wells; activation, % at 25 µM; 340,000 compounds, 0.99% hits; AID 493131;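 active means mean activation above about 17%, with every replicate also reaching it, limit read from the data, passing the limit was not always enough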
Target sequence (P13346 whole entry, looked up): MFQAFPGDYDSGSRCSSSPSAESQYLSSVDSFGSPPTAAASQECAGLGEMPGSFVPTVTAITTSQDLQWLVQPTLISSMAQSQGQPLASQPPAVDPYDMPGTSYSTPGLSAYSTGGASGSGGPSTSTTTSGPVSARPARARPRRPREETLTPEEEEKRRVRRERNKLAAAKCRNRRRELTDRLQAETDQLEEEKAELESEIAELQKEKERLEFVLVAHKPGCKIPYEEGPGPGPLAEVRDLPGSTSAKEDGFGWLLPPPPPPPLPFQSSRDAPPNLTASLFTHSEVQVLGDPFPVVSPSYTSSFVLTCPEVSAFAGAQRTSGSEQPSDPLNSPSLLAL
UBC13 polyUb = human UBC13 polyubiquitination inhibition; 330,000 compounds, 0.47% hits; inhibition, % at 20 µM; UBC13 polyubiquitin chain formation, TR-FRET; P61088; in the data active means inhibition above about 45%, passing the limit was not always enough
Target sequence (P61088 whole entry, looked up): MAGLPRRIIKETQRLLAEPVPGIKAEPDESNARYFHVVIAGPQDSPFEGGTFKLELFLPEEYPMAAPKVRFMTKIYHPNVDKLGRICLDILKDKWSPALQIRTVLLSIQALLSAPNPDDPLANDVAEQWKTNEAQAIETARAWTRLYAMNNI
* = called active by the depositor. Compounds with a hit are over-represented: about 4.3% of the library has one in this group of screens.

Screening CS(=O)(=O)N(CCc1ccccc1)CC(=O)NCc1ccc2c(c1)OCO2 returned CR mimetic SO 97, NR3A LBD binder 0, dFosB act -1 and UBC13 polyUb 8.
`O=C(Cc1c[nH]c2ccccc12)N/N=C/c1ccc(F)cc1` gave CR mimetic SO 93, NALP1 inh 4, NR3A LBD binder -5, dFosB act -2 and UBC13 polyUb 4.
Screening CCOc1ccc(NS(=O)(=O)c2ccc(C(=O)NNC(=O)c3ccccc3O)cc2)cc1 returned CR mimetic SO 145, NR3A LBD binder 4, dFosB act -7 and UBC13 polyUb 24.
For CC(=O)Nc1nc2ccc(Br)cc2s1 the results were CR mimetic SO 90, NALP1 inh 29*, NR3A LBD binder 0, dFosB act -10 and UBC13 polyUb 4.
`CCCCCOC(=O)C1C(c2ccccc2)C(C(=O)O)C1c1ccccc1` (stereo unspecified) gave CR mimetic SO 90, NALP1 inh 41, NR3A LBD binder 10*, dFosB act -5 and UBC13 polyUb 0.
CCc1ccccc1NC(=O)CSc1ccsc1[N+](=O)[O-] was read as CR mimetic SO 107, NALP1 inh 2, NR3A LBD binder -1, dFosB act 1 and UBC13 polyUb 5.
Screening CC(CN1CCN(Cc2ccccc2)CC1)OC(=O)c1ccco1 (stereo unspecified) returned CR mimetic SO inactive, NR3A LBD binder 2, dFosB act -2 and UBC13 polyUb 6.
O=C(O)c1ccc(NC(=S)NC(=O)c2ccc3ccccc3c2)cc1 was read as CR mimetic SO 113, NALP1 inh 3, NR3A LBD binder 17*, dFosB act 1 and UBC13 polyUb -4.
Screening Cc1ccc(N(C)S(=O)(=O)c2csc(C(N)=O)c2)cc1C returned CR mimetic SO 96, NALP1 inh 11, NR3A LBD binder 1, dFosB act -4 and UBC13 polyUb -2.
`O=C(NCc1ccccc1F)c1ccc(S(=O)(=O)Nc2cccc(C(F)(F)F)c2)cc1` gave CR mimetic SO 116, NALP1 inh 33, NR3A LBD binder 27*, dFosB act -9 and UBC13 polyUb -5.
Screening O=C(N/N=C/c1ccncc1)c1cc(-c2ccc(Br)s2)[nH]n1 returned CR mimetic SO 94, NALP1 inh 8, NR3A LBD binder 17*, dFosB act 1 and UBC13 polyUb 6.
Screening O=S(=O)(NCCc1csc(-c2cccnc2)n1)c1cccs1 returned CR mimetic SO 94, NALP1 inh 31, NR3A LBD binder 13*, dFosB act 0 and UBC13 polyUb 0.
`O=C(Nc1cc(S(=O)(=O)Nc2ccccc2Cl)ccc1O)c1ccc(F)cc1F` gave CR mimetic SO 81, NR3A LBD binder -9, dFosB act 10 and UBC13 polyUb -10.
Screening S=c1[nH]nc(-c2cc(-c3ccccc3)n[nH]2)n1/N=C/c1ccc(Cl)c(Cl)c1 returned CR mimetic SO 111, NALP1 inh 9, NR3A LBD binder 24*, dFosB act 15 and UBC13 polyUb -20.
CN(Cc1ccccc1F)C(=O)c1ccc(NC(=O)CC2SC(N3CCCCC3)=NC2=O)cc1 (stereo unspecified) was read as NR3A LBD binder -5 and dFosB act -16.
`COC(=O)c1cc(S(=O)(=O)NCC2CCN(Cc3ccccc3F)CC2)c[nH]1` gave CR mimetic SO 97, NALP1 inh 29, NR3A LBD binder 2, dFosB act 0 and UBC13 polyUb -2.
For C#CCOCCOCCOCCNc1nc(N2CCN(C(=O)CCCCCCCCCCNC(=O)[C@H]([C@@H](C)CC)n3cc(CCCCN=C(N)N)nn3)CC2)nc(N2CCN(C(=O)CCCCCCCCCCNC(=O)[C@H](CCCN=C(N)N)n3cc(C[C@@H](C)CC)nn3)CC2)n1 the results were CR mimetic SO 107 and UBC13 polyUb 129*.
For COc1ccc2nc(Nc3ccccc3)sc2c1 the results were CR mimetic SO 86, NALP1 inh -13, NR3A LBD binder 30*, dFosB act 2 and UBC13 polyUb -2.
For Cn1ncc(S(=O)(=O)Cc2ccccc2)c(Cl)c1=O the results were CR mimetic SO 97, NALP1 inh 108*, NR3A LBD binder 1, dFosB act 5 and UBC13 polyUb 3.
O=S1(=O)[C@H]2C[C@@H]3C=C[C@@]2(CN1Cc1ccc(F)cc1)O3 was read as CR mimetic SO 91, NALP1 inh -5, NR3A LBD binder -1, dFosB act 10 and UBC13 polyUb 5.
Screening Cc1ccc(NC(=O)Nc2ccccc2)cc1[N+](=O)[O-] returned CR mimetic SO 115, NALP1 inh 16, NR3A LBD binder 13*, dFosB act -3 and UBC13 polyUb 12.
For CC(Sc1nc2ccccc2s1)C(=O)Nc1ccc2c(c1)OCO2 (stereo unspecified) the results were CR mimetic SO 126, NALP1 inh 36, NR3A LBD binder 0, dFosB act -9 and UBC13 polyUb 1.
`Cc1nn(C(C)C(=O)NCCCN2CCCCCC2)c(=O)c2cc3sccc3n12` (stereo unspecified) gave CR mimetic SO 106, NALP1 inh 4, NR3A LBD binder 2, dFosB act -3 and UBC13 polyUb 7.
Screening O=C(CNC(=O)c1cccs1)N/N=C/c1ccco1 returned CR mimetic SO 91, NALP1 inh 29*, NR3A LBD binder 0, dFosB act -2 and UBC13 polyUb -1.
Cc1ccc(S(=O)(=O)Nc2cc3c(C(=O)Nc4ccccc4)c(C)oc3c3ccccc23)cc1 was read as CR mimetic SO 105, NALP1 inh 28, NR3A LBD binder 12*, dFosB act -2 and UBC13 polyUb -16.
For C[C@H]1CN([C@@H](C)CO)C(=O)c2cc(NC(=O)c3ccncc3)ccc2O[C@H]1CN(C)Cc1ccc(C(=O)O)cc1 the results were CR mimetic SO 118, NR3A LBD binder 2, dFosB act -4 and UBC13 polyUb 11.
For Cc1ccc(S(=O)(=O)Nn2c(O)c(C=C3N=c4ccccc4=N3)sc2=S)cc1 the results were CR mimetic SO 105, NALP1 inh -7, NR3A LBD binder 7, dFosB act -5 and UBC13 polyUb -13.
`COc1ccc(C2CC(=O)c3c(O)cc(O)cc3O2)c(CC=C(C)C)c1OC` (stereo unspecified) gave CR mimetic SO 89, NR3A LBD binder 8, dFosB act -5 and UBC13 polyUb -5.
For COc1ccc(/C=C2\SC(=O)N(CC(=O)Nc3ccccc3O)C2=O)cc1OC the results were CR mimetic SO 95, NALP1 inh -2, NR3A LBD binder 5, dFosB act 3 and UBC13 polyUb 0.
`Cc1ccc(-c2nnc(SCC(=O)N3CCOCC3)nc2-c2ccc(C)cc2)cc1` gave CR mimetic SO 106, NALP1 inh 6, NR3A LBD binder -2, dFosB act 5 and UBC13 polyUb -7.
For CCOCCCNCc1cc(Br)ccc1OCc1ccccc1 the results were CR mimetic SO 97, NALP1 inh 40, NR3A LBD binder 0, dFosB act -3 and UBC13 polyUb -3.
Screening O=C(Nc1ccc(Cl)cc1)c1nc[nH]c1C(=O)NCCN(CCNC(=O)c1[nH]cnc1C(=O)Nc1ccc(Cl)cc1)CCNC(=O)c1[nH]cnc1C(=O)Nc1ccc(Cl)cc1 returned CR mimetic SO 93, NR3A LBD binder 19*, dFosB act inconclusive and UBC13 polyUb -34.
For CCCCn1c(SCC(=O)NNC(=O)c2ccccc2)n[nH]c1=O the results were CR mimetic SO 103, NR3A LBD binder 0, dFosB act 0 and UBC13 polyUb -7.
